Vif imaging – HIV Vif self-association inhibitors, primary screen, imaging, HEK293T, single point; HEK293T cells, Vif self-association by quenched fluorescence, 24 h; hit rate 0.35% among 340,000; inhibition, % at 7.49 µM; AID 602346, 2012; in the data active = inhibition above about 50%, passing the limit was not always enough; inconclusive = no clear call, values can overlap the other calls; inactive = below about 31%
ERp5 inh – inhibitors of ERp5-driven insulin aggregation, primary screen, biochemical, turbidity, absorbance 650 nm, single point; inhibition, % at 9.99 µM; hit rate 0.05% among 350,000; 90 min; Protein disulfide-isomerase A6 (Homo sapiens), Q15084;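 active = mean replicate inhibition above about 25%, with every replicate also reaching it, limit read from the data, passing the limit was not always enough; inconclusive = only one of those two criteria met; inactive = neither criterion met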
PDI turbidity – inhibitors of human PDI, primary screen, biochemical, turbidity, single point, plate reader | Protein disulfide-isomerase (Homo sapiens), P07237 | PDI insulin aggregation turbidity, A650, 90 min | inhibition, % at 10 µM | hit rate 0.052% among 350,000;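 active = mean inhibition across replicates of 30% or more, whatever share of single replicates reach that level; inconclusive = mean inhibition below 30% while every single replicate reaches 30%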
Target sequence (P07237 whole entry, looked up): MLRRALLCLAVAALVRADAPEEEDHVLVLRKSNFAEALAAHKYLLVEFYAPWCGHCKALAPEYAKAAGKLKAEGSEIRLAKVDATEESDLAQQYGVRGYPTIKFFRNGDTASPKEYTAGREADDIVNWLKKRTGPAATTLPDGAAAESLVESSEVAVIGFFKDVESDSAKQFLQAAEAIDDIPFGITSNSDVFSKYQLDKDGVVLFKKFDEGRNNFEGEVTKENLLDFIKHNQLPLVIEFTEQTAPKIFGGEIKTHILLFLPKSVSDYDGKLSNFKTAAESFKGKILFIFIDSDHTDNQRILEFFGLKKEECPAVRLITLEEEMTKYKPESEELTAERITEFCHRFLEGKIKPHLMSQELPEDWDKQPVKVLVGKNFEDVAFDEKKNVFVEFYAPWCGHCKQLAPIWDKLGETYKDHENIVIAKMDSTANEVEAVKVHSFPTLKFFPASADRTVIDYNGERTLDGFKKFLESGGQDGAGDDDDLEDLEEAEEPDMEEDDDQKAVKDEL
AI-2 QS modul – Vibrio harveyi AI-2 quorum sensing modulators, primary screen, JMH597 strain, luminescence/OD600 ratio; Vibrio harveyi JMH597 AI-2 luminescence/OD600 ratio, 9 h; stronger effect = lower value; strain lacks LuxN and CqsS sensors; 0 = neutral-control median; activity change, % at 7.5 µM; hit rate 0.4% among 300,000; AID 2094, 2009; in the data active = activity change below about -75%, passing the limit was not always enough; inconclusive = no clear call, values can overlap the other calls;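 note: luminescence divided by OD600 gain over 9 h not by final OD600 alone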
PvdQ inh – P. aeruginosa PvdQ acylase inhibitors, primary screen, biochemical, fluorescence, plate reader and imaging, single point | purified PvdQ acylase | inhibition, % at 10 µM | hit rate 0.063% among 340,000 | AID 488965, 2010; in the data active = inhibition above about 30%, passing the limit was not always enough; inconclusive = no clear call, values can overlap the other calls
Hits are given with their value; 0 = inactive; ? = inconclusive; - = not tested or not shown. An excerpt weighted towards active compounds, which were near 0.64% of everything screened.

SMILES	Vif imaging	ERp5 inh	PDI turbidity	AI-2 QS modul	PvdQ inh
O=C(CCc1ccccc1)NNC(=S)NC(=O)c1ccccc1	0	-	0	-308.8	0
COc1ccc(NC(=O)N(C)C[C@H]2OCc3ccccc3-c3c(n(C)c4ccccc34)C(=O)N([C@@H](C)CO)C[C@H]2C)cc1	-	0	-	-	-
O=C(COC(=O)C1CCC1)Nc1ccc(Oc2ccccc2)cc1	0	-	0	0	0
Cc1c(-n2cc(C(=O)c3ccccc3O)cc(C#N)c2=O)c(=O)n(-c2ccccc2)n1C	0	-	89	0	0
S=c1nc(-c2ccc(Cl)cc2)[nH][nH]1	0	0	0	-	0
CC(C)C(c1nnnn1Cc1ccc2c(c1)OCO2)N1CCN(c2ccccc2)CC1 (stereo not given)	0	-	0	0	0
CCCc1cc(C(=O)Nc2cnn(Cc3ccc(F)cc3)c2)no1	0	0	0	0	0
COc1ccc(C(=O)NNC(=S)NC(=O)c2cccs2)cc1	0	0	0	-81	0
Cc1ccc(C(=O)NC(=S)NNC(=O)c2ccccc2)cc1	0	0	0	-150.5	0
O=C(C[C@H]1CC[C@@H]2[C@H](COC[C@@H](O)CN2Cc2ccc3c(c2)OCO3)O1)N1CCOCC1	-	0	-	-	-
CO[C@@H]1CN(C)C(=O)c2cc(NC(=O)C3CCOCC3)ccc2OC[C@@H](C)N(CC2CC2)C[C@@H]1C	-	0	-	-	-
COC(=O)N1CCCCC1c1cc(C(=O)NCc2ccc(F)cc2)no1 (stereo not given)	0	0	0	-	-
COc1ccc(S(=O)(=O)Nc2cccc3c2O[C@H](CN(C)CC2CC2)[C@H](C)CN([C@@H](C)CO)C3=O)cc1	-	0	-	-	-
C#CCSc1nnc(-c2ccc([N+](=O)[O-])cc2)o1	0	0	0	0	0
CCOC(=O)c1cc(-c2cccc([N+](=O)[O-])c2)on1	0	0	0	0	62
Cc1ccc(C)c(NC(=O)CN(C)C(=O)c2cccc(S(=O)(=O)N3CCCC3)c2)c1	53.0	0	0	-	0
CN(C)c1ccc(O)c2c1CC1CC3C(N(C)C)C(=O)C(C(N)=O)=C(O)[C@@]3(O)C(=O)C1=C2O (stereo not given in full)	0	0	0	-120	0
COc1ccc(CC(=O)O/N=C(\N)c2ccccn2)cc1OC	0	0	0	0	0
CCCC#Cc1ccc([C@H]2[C@H](CO)N3CCCCN(C(=O)NC4CCCC4)C[C@@H]23)cc1	-	0	-	-	-
CN1CCN(C(=O)C[C@@H]2CC[C@H](NC(=O)c3ccc4c(c3)OCO4)[C@H](CO)O2)CC1	-	0	-	-	-
Cc1cc(C(=O)OCC(=O)Nc2ccc(F)cc2)c(C)o1	0	-	0	-82	0
O=c1cc(CSc2nnnn2-c2ccc(O)cc2)nc2sccn12	0	0	39	0	0
c1ccc(-c2nnc(-c3ccncc3)nc2-c2ccccc2)cc1	0	0	0	0	0
CC(C)C(c1nnnn1Cc1ccc2c(c1)OCO2)N1CCN(C)CC1 (stereo not given)	65.9	-	0	0	0
C=C1c2cccc(O)c2C(O)=C2C(=O)[C@]3(O)C(O)=C(C(N)=O)C(=O)[C@@H](N(C)C)[C@@H]3[C@@H](O)[C@H]12	0	0	-	-83	0
SMILES	Vif imaging	ERp5 inh	PDI turbidity	AI-2 QS modul	PvdQ inh
COc1ccc2c3c(n(C)c2c1)[C@H](CO)NCC31CCN(S(=O)(=O)c2ccccc2)CC1	-	0	-	-	-
CCCOc1ccc(-c2nc(=S)[nH][nH]2)cc1	0	-	0	-84.5	0
Cc1ccc(S(=O)(=O)Nc2ccc3c(c2)CC(=O)N([C@@H](C)CO)C[C@@H](C)[C@H](CN(C)S(=O)(=O)c2cccs2)O3)cc1	-	0	-	-	-
CC(C)(C)C(=O)O/N=C(\N)c1ccc([N+](=O)[O-])s1	0	0	0	-84	0
O=C(COC(=O)c1ccc(O)cc1O)Nc1ccc2ccccc2c1	0	0	0	-	0
O=S(=O)(N[C@H]1CC[C@H](CCn2cc(C3CC3)nn2)O[C@H]1CO)c1ccc(Cl)cc1	-	0	-	-	-
O=S(=O)(c1cccs1)N1CCCCN2[C@H](CO)[C@H](c3ccc(Br)cc3)[C@@H]2C1	-	0	-	-	-
